These results are taken from the supplement of paper PMC3842684.

The subject of experiment [1] is P. falciparum NF54-pfs16-GFP early (I-III) stage gametocytes. Briefly: relative % inhibition of viable gametocyte number; higher = more gametocytocidal. Particulars: stage: early (I-III) gametocyte, incubation 72 h. In a few lines:
(§1)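 Magnet-isolated NF54 pfs16-GFP gametocytes at early (I/IIa, day 2) or late (day 8) stage were exposed to compound at 5 or 0.5 µM for 72 h at 37°C, 5% CO2, 5% O2, at 10% parasitaemia and 0.1% haematocrit. Elongated GFP objects with MitoTracker Red signal above cut-off were counted as viable by confocal imaging. Relative inhibition was normalised to in-plate vehicle and positive-control wells.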

The test system of experiment [2] is P. falciparum NF54-pfs16-GFP late (IV-V) stage gametocytes. Described as above. Particulars: stage: late (IV-V) gametocyte, incubation 72 h. In a few lines: as §1

With `COc1ccc(-c2cc3c(nn2)-c2ccccc2C3=O)cc1`, the relative % inhibition in experiment [1] (0.5 µM) is -10.8%; in experiment [1] (5 µM), 81.1%; in experiment [2] (0.5 µM) it was 87.4%; in experiment [2] (5 µM), 96.1%.
The corresponding values for `CCOC(=O)C1=C(C)N=c2sc(=Cc3ccccc3O)c(=O)n2C1c1ccc(OC)c2ccccc12` (centres undefined) are -2.21%, 86.4%, 65.8% and 61.1%.
The corresponding values for `COc1ccc(C2c3ccc4ccccc4c3Oc3ncn(CCCN(C)C)c(=N)c32)cc1` (centres undefined) are 76.2%, -22.6%, 108% and 115%.
Consider `COc1cc(-c2nc(-c3ccccc3)c(-c3ccccc3)[nH]2)cc(OC)c1O`, for which the relative % inhibition in experiment [1] (0.5 µM) is 15.2%; in experiment [1] (5 µM), 29.3%; in experiment [2] (0.5 µM), -17%; in experiment [2] (5 µM), 2.98%.
The corresponding values for `COc1ccc(C2c3ccc4ccccc4c3Oc3ncn(CCCn4ccnc4)c(=N)c32)cc1OC` (centres undefined) are 59.1%, -9.76%, 49.2% and 74.6%.
The corresponding values for `Cc1[nH]c(-c2ccc(F)cc2)cc1C(=O)NC1CCN(Cc2ccccc2)CC1` are 14.7%, 75.3%, 6.29% and 15.4%.
On the same counts, the results for `COc1ccc(-c2nc(NC(=O)CS(=O)(=O)c3ccc(F)cc3)sc2C)cc1` are 12.7%, 100%, 73% and 92.9%.
Regarding `Cc1cc(Nc2ccc3ccccc3c2)n2ncnc2n1`, the relative % inhibition in experiment [1] (0.5 µM) was -10.4%; in experiment [1] (5 µM) it was 3.61%; in experiment [2] (0.5 µM) it was 1.55%; in experiment [2] (5 µM) it was 8.91%.
Regarding `C[n+]1c2ccccc2nc2ccc(NCCO)cc21`, the relative % inhibition in experiment [1] (0.5 µM) turned out to be 6.83%; in experiment [1] (5 µM), 0.402%; in experiment [2] (0.5 µM) it was 13.2%; in experiment [2] (5 µM) it was 4.26%.
On to `COc1ccccc1N1C(=N)SC(=Cc2ccc(OCc3ccccc3F)cc2)C1=O`, for which the relative % inhibition in experiment [1] (0.5 µM) is 2.18%; in experiment [1] (5 µM), 25.8%; in experiment [2] (0.5 µM), 32.6%; in experiment [2] (5 µM) it was 69.4%.
The corresponding values for `O=C(NCc1ccco1)C1CCN(S(=O)(=O)c2ccc(Cl)cc2)CC1` are 7.81%, 3.24%, 18.1% and 50%.
On the same counts, the results for `Cc1ccc(Nc2nc(NCCO)c3ccccc3n2)cc1C` are -7.63%, 84.7%, 38% and 53.9%.
Consider `CC(=O)Nc1nnc(SCc2c(C)cc(C(C)(C)C)cc2C)s1`, for which the relative % inhibition in experiment [1] (0.5 µM) is 13.5%; in experiment [1] (5 µM), 19.8%; in experiment [2] (0.5 µM), -4.86%; in experiment [2] (5 µM), 60.7%.
On the same counts, the results for `CCN(CC)CCNc1ncnc2c1[nH]c1ccc(Br)cc12` are -15.3%, 61.4%, 12.4% and 27.1%.
The corresponding values for `CN(C)CCNc1cc(-c2ccccc2)nc2ccccc12` are -7.32%, -20.1%, -18.3% and 6.35%.
Turning to `CC1CC2=C(CC1CNCCCN(C)C)C(C)(C)CCC2` (centres undefined), the relative % inhibition is 33.8% in experiment [1] (0.5 µM), 97.1% in experiment [1] (5 µM), 20.7% in experiment [2] (0.5 µM) and 85.3% in experiment [2] (5 µM).
The corresponding values for `COc1cccc(C(=O)Nc2ccc(-c3nc4ccccc4[nH]3)cc2)c1` are 12.4%, -15.3%, 20% and -5.77%.
On the same counts, the results for `CCOC(=O)C1CCN(C(=O)CN2C(=O)c3ccccc3C2c2c[nH]c3ccccc23)CC1` (centres undefined) are 7.45%, 98.3%, 28.9% and 63.3%.
The corresponding values for `CCOc1ccccc1CN1CCc2nc3cc(C(C)(C)C)nn3c(O)c2C1` are -6.1%, -4.88%, 66.3% and 76.6%.
As to `OC(CNC1CCCCC1)Cn1c2ccccc2c2ccccc21` (centres undefined), the relative % inhibition in experiment [1] (0.5 µM) amounted to 14.8%; in experiment [1] (5 µM) it was 66%; in experiment [2] (0.5 µM) it was 49.9%; in experiment [2] (5 µM), 104%.
On the same counts, the results for `CCCCc1ccc(NS(=O)(=O)c2cc3c4c(c2)CCN4C(=O)CC3)cc1` are 12.3%, 1.37%, 0.5% and -7.42%.
The corresponding values for `N=c1c2ccccc2nnn1-c1cccc(C(F)(F)F)c1` are 1.39%, 17.4%, 14.7% and 46.2%.
`Cc1ccc(CN2CCC(C(=O)Nc3ccc(-c4cc5ccccc5[nH]4)cc3)CC2)o1`: the relative % inhibition in experiment [1] (0.5 µM) is 9.97%; in experiment [1] (5 µM), 90.5%; in experiment [2] (0.5 µM) it was 3.47%; in experiment [2] (5 µM) it was -13.5%.
On to `CC(C)=CCN1CCC(C(=O)Nc2ccc(-c3nc4ccccc4[nH]3)cc2)CC1`, for which the relative % inhibition in experiment [1] (0.5 µM) was 3.42%; in experiment [1] (5 µM), 74.1%; in experiment [2] (0.5 µM), 16.4%; in experiment [2] (5 µM), -15.7%.
On the same counts, the results for `Cc1cc(Nc2ccc(OCc3ccccc3)cc2)nc2cc(O)ccc12` are 12.6%, 95.1%, 35.1% and 78.3%.
The corresponding values for `COc1cccc(NC(=O)Cn2c(C)c(C#N)c3ccccc32)c1` are 17%, 45.2%, -4.97% and 29.8%.
On the same counts, the results for `COc1ccc(C=C2SC(Nc3ccccc3)=NC2=O)cc1` are 11.7%, 17.7%, 47.2% and 61.6%.
As to `CCCCCCn1c(=N)n(CC(O)COc2cccc(C)c2)c2ccccc21` (centres undefined), the relative % inhibition in experiment [1] (0.5 µM) is 23%; in experiment [1] (5 µM) it was 52%; in experiment [2] (0.5 µM), -12.2%; in experiment [2] (5 µM) it was 103%.
The corresponding values for `CCOc1cccc(C(=O)Nc2ccc(-c3nc4ccccc4[nH]3)cc2)c1` are 35.7%, -17.2%, 4.79% and 17.9%.
The corresponding values for `CC(=O)c1ccc(NC(=O)CSc2nc(-c3ccccc3Cl)ns2)cc1` are 3.99%, 39.1%, 22.2% and 5.88%.
The corresponding values for `Cc1ccc(C)c(-c2csc(Nc3ccc(C)c(C)c3)n2)c1` are 9.93%, -13.3%, 15.6% and 41.4%.
